In PubChem BioAssay (NCATS):
“And” between values parts separate entries of the source, which are not always exact repeats. Equal values may be shown once. Unmarked numbers belong to inactive results. Records with an inconclusive call do not appear. Where a call stands in place of a potency, no number is given. The source made the active and inactive calls. Unless noted, calls follow the shape of the dose curve; as a rule, active = well fitted curve in the direction sought with a large enough effect; inconclusive = small, poorly fitted or top-dose-only effect, or another doubt; inactive = no such curve, though single readings can be large; an effect the other way counts as inactive or inconclusive.

Columns and labels:
[1] = qHTS for Inhibitors of Plasmodium falciparum (DD2) proliferation (AID 504314); also: potency is read from the fitted curve at half-maximal effect;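 as to activity, negative = inhibition: parasite DNA measured by SYBR Green fluorescence after red cell lysis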
Outline: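 Erythrocytes infected with P. falciparum Dd2 (0.3% parasitemia, 2.5% hematocrit) exposed to compound 72 h at 37C, 5% CO2. Parasite DNA quantified by SYBR Green fluorescence after saponin/Triton lysis overnight; normalized to 0.29 uM artemisinin and DMSO.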

[2] = qHTS for Inhibitors of Plasmodium falciparum (GB4) proliferation (AID 504315); also: nearly all actives have a fitted effect of over 50% in size; also: potency is read from the fitted curve at half-maximal effect
Outline: (§1)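 Erythrocytes infected with P. falciparum line (0.3% parasitemia, 2.5% hematocrit final) incubated with compounds 72 h at 37 °C, 5% CO2; SYBR Green lysis buffer added, fluorescence read next day. Normalized to 0.29 uM artemisinin and DMSO.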

[3] = qHTS for Inhibitors of Plasmodium falciparum (7G8) proliferation (AID 504316); also: series mostly up to about 6.7 µM; nearly all actives have a fitted effect of over 65% in size
Outline: as §1

[4] = qHTS for Inhibitors of Plasmodium falciparum (CP250) proliferation (AID 504320)
Outline: as §1

[5] = target: Atrial natriuretic peptide receptor 1 (Homo sapiens) (UniProt P16066); test: Natriuretic polypeptide receptor (hNpr1) antagonism - Pilot CMLD screen (AID 1347052; calls by dose curve;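 also: HEK293 cells with hNpr1 stimulated by hNppA peptide at 0.1 nM; cGMP level read as GloSensor luciferase luminescence after agonist stimulation; series mostly up to about 9.2 µM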)
Atrial natriuretic peptide receptor 1 (Homo sapiens), sequence (P16066 whole entry, looked up): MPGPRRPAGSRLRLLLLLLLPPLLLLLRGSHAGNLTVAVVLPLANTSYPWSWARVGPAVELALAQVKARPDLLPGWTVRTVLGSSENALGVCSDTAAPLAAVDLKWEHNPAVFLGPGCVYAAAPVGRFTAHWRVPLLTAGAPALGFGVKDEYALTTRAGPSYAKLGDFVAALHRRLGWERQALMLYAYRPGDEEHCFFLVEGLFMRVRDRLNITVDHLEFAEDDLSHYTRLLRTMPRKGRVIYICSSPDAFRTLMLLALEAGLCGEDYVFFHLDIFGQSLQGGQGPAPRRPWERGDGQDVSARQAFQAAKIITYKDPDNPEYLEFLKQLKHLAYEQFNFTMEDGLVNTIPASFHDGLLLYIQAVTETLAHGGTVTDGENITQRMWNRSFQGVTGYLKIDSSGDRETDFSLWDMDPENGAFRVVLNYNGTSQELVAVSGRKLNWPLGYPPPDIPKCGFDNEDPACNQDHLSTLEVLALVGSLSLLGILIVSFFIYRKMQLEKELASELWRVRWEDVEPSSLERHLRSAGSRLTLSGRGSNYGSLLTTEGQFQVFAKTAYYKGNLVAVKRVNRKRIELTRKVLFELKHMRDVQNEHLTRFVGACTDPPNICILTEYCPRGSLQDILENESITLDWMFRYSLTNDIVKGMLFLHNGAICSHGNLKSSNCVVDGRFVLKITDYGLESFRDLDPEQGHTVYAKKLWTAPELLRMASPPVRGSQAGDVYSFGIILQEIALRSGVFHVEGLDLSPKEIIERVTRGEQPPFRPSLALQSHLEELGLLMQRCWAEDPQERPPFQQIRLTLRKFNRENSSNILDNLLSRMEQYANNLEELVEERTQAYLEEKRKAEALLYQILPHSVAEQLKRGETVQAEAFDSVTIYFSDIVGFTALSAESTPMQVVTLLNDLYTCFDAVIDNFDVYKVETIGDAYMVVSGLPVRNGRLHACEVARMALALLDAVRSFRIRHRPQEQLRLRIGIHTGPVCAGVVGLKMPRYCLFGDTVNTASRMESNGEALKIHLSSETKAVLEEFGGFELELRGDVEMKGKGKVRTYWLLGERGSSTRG

[6] = qHTS for Inhibitors of Plasmodium falciparum (HB3) proliferation (AID 504318); also: nearly all actives have a fitted effect of over 60% in size; also: potency is read from the fitted curve at half-maximal effect
Outline: as §1

[7] = target: Cytochrome P450 3A4 (Homo sapiens) (UniProt P08684); test: qHTS Assay for Activators of Cytochrome P450 3A4 (AID 885); also: nearly all actives have a fitted effect of over 65% in size
Cytochrome P450 3A4 (Homo sapiens), sequence (P08684 whole entry, looked up): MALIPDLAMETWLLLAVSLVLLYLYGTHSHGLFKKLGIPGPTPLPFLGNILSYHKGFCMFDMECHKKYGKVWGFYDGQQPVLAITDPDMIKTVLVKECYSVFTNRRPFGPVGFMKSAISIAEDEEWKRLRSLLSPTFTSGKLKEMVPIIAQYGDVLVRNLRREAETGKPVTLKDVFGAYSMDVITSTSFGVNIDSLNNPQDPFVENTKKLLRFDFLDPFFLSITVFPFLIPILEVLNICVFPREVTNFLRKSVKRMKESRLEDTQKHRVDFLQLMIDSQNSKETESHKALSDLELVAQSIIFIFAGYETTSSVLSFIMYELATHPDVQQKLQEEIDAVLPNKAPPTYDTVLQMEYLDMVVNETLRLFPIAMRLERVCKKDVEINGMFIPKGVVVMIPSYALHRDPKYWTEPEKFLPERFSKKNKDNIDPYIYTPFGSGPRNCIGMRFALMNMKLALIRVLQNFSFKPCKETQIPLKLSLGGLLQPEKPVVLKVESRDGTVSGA
Outline: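 Human CYP3A4 (20 nM) with Luciferin-PPXE at 25 uM (its KM) in 200 mM KPO4; 10 min compound preincubation, then NADPH regeneration and 60 min reaction at RT. Luciferin read by luminescence; normalized to 57 uM ketoconazole full inhibition.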

| SMILES | Potency [1] | Potency [2] | Potency [3] | Potency [4] | Potency [5] | Potency [6] | activity change, positive = activation [7] | activity, negative = inhibition [1] |
| --- | --- | --- | --- | --- | --- | --- | --- | --- |
| COC(=O)C1=C(C)N(Cc2ccco2)C(=O)NC1c1ccc(Br)cc1 (stereo not given) | inactive | inactive | inactive | inactive | inactive |  |  |  |
| O=C(NN=C1C[C@@H](O)[C@H](O)[C@H]2[C@@H]3C(=O)N(C4CCCCC4)C(=O)[C@@H]3CC[C@@H]12)OCc1ccccc1 | inactive | inactive | inactive | inactive | inactive |  |  |  |
| C=CCCN1C=C(C(=O)OCC)C(c2ccccc2)NC1=O (stereo not given) | inactive | inactive | inactive | inactive | inactive |  |  |  |
| COC(=O)c1ccc(CN2C(=O)[C@]3(O[C@H](C)CC4=CCCC43)c3c(Br)cccc32)cc1 (stereo not given in full) | inactive | inactive | inactive | inactive | inactive |  |  |  |
| Cc1cc(O)cc(O)c1C(=O)OC1(C)C(=O)C=C2C=C(C=CC(=O)O)OC=C2C1=O (stereo not given) | inactive | inactive | inactive | inactive | inactive |  |  |  |
| CCOC(=O)OC[C@H]1O[C@H](C#Cc2ccc(C)cc2C)C=C[C@H]1OC(=O)OCC | inactive | inactive | inactive | inactive | inactive |  |  |  |
| C=CC[C@@H]1C=CC(ON=C(C)CCC(=O)OC[C@H]2O[C@H](C#Cc3ccccc3)C=C[C@H]2Oc2ccc(C)cc2)[C@H](CO)O1 (stereo not given in full) | inactive | inactive |  | inactive | inactive | inactive |  |  |
| CCOC(=O)CN1C(=O)[C@]2(OCCC=C[C@@H]2C)c2cc(OC)ccc21 | inactive | inactive | inactive | inactive | inactive |  |  |  |
| C=CCN1c2ccccc2[C@]23CCC(=O)N(CC4CC4)C2=NC(C(=O)OC)=C(C(=O)OC)[C@H]13 | inactive | inactive |  | inactive | inactive | inactive |  |  |
| CCN1C(=NCc2cccc(Cl)c2)N[C@@H](CCc2ccccc2)[C@H](C(=O)OC)[C@H]1C | inactive | inactive | inactive | inactive | inactive |  |  |  |
| COC(=O)N[C@@H](CCc1ccccc1)[C@]1(C(C)=O)CCCC1=O | inactive | inactive |  | inactive | inactive | inactive |  |  |
| O=C1C=C(c2ccccc2)CCC1 | inactive | inactive |  | inactive | inactive | inactive |  |  |
| CC=COC(=O)N[C@@H](c1ccccc1)[C@]1(C(C)=O)CCCC1=O | inactive | inactive |  | inactive | inactive | inactive |  |  |
| CCN1C(=O)N(S(=O)(=O)C(F)(F)F)C(c2ccccc2)C(C(=O)OC)=C1C (stereo not given) | inactive | inactive | inactive | inactive | inactive |  |  |  |
| O=P1(O)Oc2c(-c3ccccc3)cc3ccccc3c2-c2c(c(-c3ccccc3)cc3ccccc23)O1 | inactive | inactive | inactive | inactive | inactive |  |  |  |
| COc1ccc2c(c1)[C@@]1(OCCC=C[C@@H]1C)C(=O)N2Cc1ccc(Br)cc1 | inactive | inactive |  | inactive | inactive | inactive |  |  |
| C#CCCCON=C1C[C@@H](O)[C@@H](O)[C@@H]2[C@H]3C(=O)N(C(C)(C)C)C(=O)[C@@H]3CC[C@H]12 | inactive | inactive |  |  | inactive | inactive |  |  |
| CC(=O)OC[C@H]1O[C@H](CC=NO[C@@H](C)CN2CCCc3nc(C)c(C)cc32)C=C[C@@H]1OC(C)=O | inactive | inactive |  |  | inactive | inactive |  |  |
| CC1(OC(=O)C2CCCC2)C(=O)C=C2C=C(c3ccc(C#N)cc3)OC=C2C1=O (stereo not given) | inactive | inactive |  |  | inactive | inactive |  |  |
| COC(=O)N[C@H](C[N+](=O)[O-])c1cccc(C)c1 | inactive | inactive |  | inactive | inactive | inactive |  |  |
| COC[C@@H](O)[C@H]1OCc2cc(OC)ccc2[C@H]1C=Cc1ccccc1 | inactive | inactive |  |  | inactive | inactive |  |  |
| CON(C)C(=O)c1nnc2c3ccccc3n(S(=O)(=O)c3ccc(C)cc3)c2n1 | inactive | inactive | inactive | inactive | inactive |  | -39.7% [at 11.4 µM] and -50.5% [at 11.4 µM] |  |
| C#CCCCON=C1C[C@@H](O)[C@H](O)[C@H]2[C@@H]3C(=O)N(C4CCCCC4)C(=O)[C@@H]3CC[C@@H]12 | inactive | inactive |  | inactive | inactive | inactive |  |  |
| COc1cc2c(cc1OC)CSC1C(=O)N(C)C(SC2)C(=O)N1C | inactive | inactive |  |  | inactive | inactive |  |  |
| CC(C)=CCN1C(=O)[C@]2(O[C@H](COc3ccccc3)CC3=CCCC32)c2c(Br)cccc21 (stereo not given in full) | 3780 nM (active) | 1900 nM (active) |  |  | inactive | 1900 nM (active) |  |  |
| CC1(OC(=O)C2CCCC2)C(=O)C=C2C=C(c3ccsc3)N(Cc3ccc4c(c3)OCO4)C=C2C1=O (stereo not given) |  | inactive | inactive | inactive | inactive |  |  | -6.6% [at 1.12 µM] |
| COC(=O)C1=C(C)C(=O)[C@]2(O)c3ccccc3N(C)[C@]12C | inactive | inactive |  | inactive | inactive | inactive |  |  |
